The sample as a whole holds a higher share of hits than the screen did.
CendR NRP1 mod – alters CendR peptide binding to human NRP-1 | FAM-RPARPAR peptide binding to NRP-1, fluorescence polarization | actives 0.85% (n = 360,000) | inhibition, % at 25 µM | O14786;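 active = inhibition or corrected inhibition above about 18%, plus a signal ratio from 0.5 to 1.5, limit read from the data, passing the limit was not always enough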
Target sequence (O14786 whole entry, looked up): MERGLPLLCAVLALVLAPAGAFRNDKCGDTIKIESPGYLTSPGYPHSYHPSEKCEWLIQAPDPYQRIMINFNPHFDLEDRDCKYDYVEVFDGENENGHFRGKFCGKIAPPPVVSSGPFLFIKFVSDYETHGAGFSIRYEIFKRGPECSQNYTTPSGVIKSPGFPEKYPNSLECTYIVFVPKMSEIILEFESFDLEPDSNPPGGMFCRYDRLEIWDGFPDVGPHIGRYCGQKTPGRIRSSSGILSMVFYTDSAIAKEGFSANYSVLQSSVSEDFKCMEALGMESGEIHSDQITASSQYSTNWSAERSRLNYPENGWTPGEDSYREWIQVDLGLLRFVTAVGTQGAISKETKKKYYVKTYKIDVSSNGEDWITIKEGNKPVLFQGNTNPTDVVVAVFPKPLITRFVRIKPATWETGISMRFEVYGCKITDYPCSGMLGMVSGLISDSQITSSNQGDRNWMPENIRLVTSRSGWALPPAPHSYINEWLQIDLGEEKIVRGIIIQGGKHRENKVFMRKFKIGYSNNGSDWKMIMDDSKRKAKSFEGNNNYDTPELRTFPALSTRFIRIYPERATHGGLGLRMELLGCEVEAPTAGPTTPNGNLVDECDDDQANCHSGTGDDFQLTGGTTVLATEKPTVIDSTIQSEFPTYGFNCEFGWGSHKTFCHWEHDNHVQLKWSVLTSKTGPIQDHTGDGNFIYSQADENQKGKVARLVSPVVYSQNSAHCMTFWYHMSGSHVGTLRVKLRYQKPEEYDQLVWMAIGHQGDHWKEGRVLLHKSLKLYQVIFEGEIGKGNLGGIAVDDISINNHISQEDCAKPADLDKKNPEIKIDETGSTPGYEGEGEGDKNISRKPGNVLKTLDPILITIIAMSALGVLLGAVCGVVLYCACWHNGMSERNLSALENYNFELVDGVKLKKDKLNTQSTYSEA
ARNT-TACC3 inh – ARNT/TACC3 interaction disruption; AlphaScreen His-ARNT PAS-B/GST-TACC3 binding, luminescence; TACC3 fragment carries E629A point mutation; inhibition, % at 9.99 µM; Q9Y6A5; actives 0.66% (n = 390,000);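 active = mean inhibition of replicates at least 50% and at least half of replicates each reaching 50%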;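 note: 0% = complete ARNT plus TACC3 wells and 100% = ARNT alone without TACC3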
ALR H2O2 inh – human ALR oxidase inhibition via reduced H2O2; P55789; purified ALR, DTT oxidation, H2O2 HRP-luminol luminescence; inhibition, % (concentration not given with the values); actives 3.8% (n = 290,000);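 active = mean replicate inhibition above about 79%, with every replicate also reaching it, limit read from the data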
ERp5 block – inhibitors of human ERp5; Q15084; ERp5 insulin aggregation, absorbance 650 nm, 90 min; inhibition, % at 9.99 µM; actives 0.05% (n = 350,000);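 active = mean replicate inhibition above about 25%, with every replicate also reaching it, limit read from the data, passing the limit was not always enough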
PglD inh – inhibitors of Campylobacter jejuni PglD acetyltransferase; purified PglD enzyme, DTNB colorimetric CoA detection; inhibition, % at 12.5 µM; actives 0.098% (n = 360,000); AID 602405; in the data active = inhibition above about 16%, passing the limit was not always enough
PDI turbidity – inhibitors of human protein disulfide isomerase | P07237 | PDI insulin aggregation turbidity, A650, 90 min | inhibition, % at 10 µM | actives 0.052% (n = 350,000) | AID 588391;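 active = mean inhibition across replicates of 30% or more, whatever share of single replicates reach that level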
The depositor's hits bear a star; · = no result given; ! = not active in a repeat.

SMILES	CendR NRP1 mod	ARNT-TACC3 inh	ALR H2O2 inh	ERp5 block	PglD inh	PDI turbidity
CN(c1ccccc1)c1ccc(/C=C(/CCC(=O)O)c2nc3ccccc3s2)cc1[N+](=O)[O-]	-12	7	·	-4	·	-8
COCc1cn(CC[C@@H]2CC[C@H](NC(=O)c3ccccc3)[C@@H](CO)O2)nn1	·	-13	·	-1	2	·
O=C(O)c1ccc(N/N=C2/CCCc3ccccc32)cc1	0	1	98*	-5	·	-8
Cc1ccc(CNC(=O)CS(=O)Cc2nc(-c3ccccc3Cl)oc2C)cc1 (centres undefined)	9	-27	95*	3	3	7
CO[C@H]1CC[C@H]2CCN(C)C(=O)[C@H](C)[C@H](OC)CN(C)C(=O)c3cc(C#N)ccc3OC[C@@H]1O2	·	-1	·	0	-4	·
COCC(=O)N1[C@@H](CO)[C@@H](c2ccccc2)C12CN(C(=O)NC1CCCC1)C2	·	·	·	-2	·	·
Cc1ccc(CN2CCS(=O)(=O)CC2)cc1	27*	-28	·	·	-4	-9
C[C@@H]1CN([C@@H](C)CO)C(=O)c2cccc(NC(=O)NC3CCCCC3)c2O[C@H]1CN(C)Cc1ccc(C(=O)O)cc1	·	-6	·	-3	4	·
CCCn1c(CCC(=O)O)ccc1-c1ccccc1	-4	·	26	2	·	8
CCOC(=O)C(=NCCCN(C)C)NNc1ccc(Br)cc1	-1	·	99*	0	·	-6
Cn1cnc(S(=O)(=O)N[C@H]2CC[C@@H](CC(=O)NCC3CCCCC3)O[C@H]2CO)c1	·	-3	·	1	2	·
C[C@H](CO)N1C[C@H](C)[C@H](CN(C)Cc2cccc(F)c2)Oc2ncc(Br)cc2C1=O	-2	-8	·	82*!	4	1
C[C@H]1CN([C@@H](C)CO)C(=O)c2cccc(NC(=O)C3CC3)c2O[C@H]1CN(C)CC1CC1	·	-1	·	7	0	·
CCS(=O)(=O)N1CCN=C1SCc1ccccc1	4	-8	-5	2	2	-6
CN(C)CC(=O)Nc1ccc2c(c1)[C@@H]1C[C@@H](CC(=O)NC3CCCC3)O[C@@H](CO)[C@@H]1O2	·	-2	·	-4	-1	·
O=[N+]([O-])c1ccc(O)c2ncccc12	-1	56*	·	-6	-5	2
COc1ccc(C(=O)N2C[C@H]3[C@@H](c4ccccc42)[C@H](CO)N3C(=O)c2ccc(F)cc2)cc1	·	-6	·	5	-44	·
COc1cnc(-c2ccccn2)nc1Oc1ccccc1	-14	82*	-1	-2	3	2
C[C@@H]1CN([C@H](C)CO)C(=O)c2cc(NS(=O)(=O)c3cn(C)cn3)ccc2O[C@@H](C)CCCCO[C@@H]1CN(C)S(=O)(=O)c1cn(C)cn1	·	-13	·	-6	0	·
Cc1ccsc1/C=N/Nc1nc(=O)[nH]nc1C	-20	64*	-1	-3	·	-6
O=C1/C(=C/C=C/c2ccco2)SC(=S)N1c1ccc(O)cc1	-170	5	27	-5	·	5
Nc1ccc2c(c1)nc(Cc1ccccc1)n2CCO	9	-4	97*	1	1	-15
COc1ccc(S(=O)(=O)Nc2ccc3c(c2)C(=O)N([C@H](C)CO)C[C@@H](C)[C@H](CN(C)C(=O)NC(C)C)OCCCC[C@@H](C)O3)cc1	·	0	·	-2	2	·
Cn1c(-c2cc(Br)ccc2O)n[nH]c1=S	-6	1	98*	·	5	5
Cc1nc(-c2ccc(C(=O)O)cc2)cs1	-8	-2	-2	·	4	-4
SMILES	CendR NRP1 mod	ARNT-TACC3 inh	ALR H2O2 inh	ERp5 block	PglD inh	PDI turbidity
COc1ccc(S(=O)(=O)N(C)C[C@H]2Oc3c(NC(=O)c4ccc(-c5nccs5)cc4)cccc3C(=O)N([C@@H](C)CO)C[C@@H]2C)cc1	·	-4	·	11	3	·
C[C@H](O)C#Cc1ccc2c(c1)O[C@H](CN(C)C(=O)C1CCC1)[C@@H](C)CN([C@@H](C)CO)S2(=O)=O	·	5	·	6	6	·
CCn1nc(C)cc1C(=O)Sc1ccc(C)cc1	9	-4	98*	7	·	-1
CC1=NN(c2ccccc2)C(=O)/C1=C/C=C/c1ccccc1	-33	-21	1	·	·	-9
CCN(c1cccc(C)c1)S(=O)(=O)c1ccc2c(c1)oc(=O)n2C	1	-8	-10	-1	6	9
COc1cc2c(cc1O)CCN(C(=O)CSc1nncn1C)[C@@H]2C	-14	·	82*	-8	2	·
Cc1ccc(NC(=O)CSCC(=O)Nc2ccc(N3CCOCC3)c(Cl)c2)cc1	-10	0	98*	·	-2	-2
Clc1ccccc1C1SCC2Nc3ccccc3CN21 (centres undefined)	-5	-1	98*	·	-26	21
N#C/C(=C\c1ccc(O)c(O)c1)C(=O)NCCc1ccccc1	-62	0	98*	2	-5	-3
CO[C@H]1CN(C)C(=O)c2ccc(NC(=O)c3cccc(Oc4ccccc4)c3)cc2OC[C@H](C)NC[C@@H]1C	·	·	·	-2	·	·
CC(=O)N1C[C@@H]2[C@H](c3ccccc31)[C@H](CO)N2C(=O)c1ccc(F)cc1	·	7	·	7	1	·
COc1ccc(C(=O)NC(=S)NNC(=O)[C@H]2C[C@@H]2c2ccccc2)cc1OC	-13	28	34	7	·	-4
O=C(CSc1nc2ccc(Cl)cc2[nH]1)Nc1ccc2[nH]c(=O)[nH]c2c1	-12	3	98*	2	·	-2
O=C(Nc1cccc(S(=O)(=O)N2CCCCC2)c1)c1ccc([N+](=O)[O-])o1	36*	6	-29	4	-7	0
COc1ccc2c3c(n(C)c2c1)[C@@H](CO)N(Cc1ccccc1F)CC31CN(C(=O)C2CCCC2)C1	·	·	·	-3	·	·
COc1cccc(NC(=O)CSC2=NN3CCCC(=O)N=C3S2)c1	30*	·	-3	7	-1	21
O=[N+]([O-])c1ccccc1/C=N/n1c(-c2ccccc2)n[nH]c1=S	2	2	7	2	4	-2
COCCNC(=O)Nc1ccc2c(c1)N(C)C(=O)c1ccccc1S2	5	-1	96*	5	·	15
O=C(Cc1ccccc1)NC(Nc1ccccc1)C(Cl)(Cl)Cl (centres undefined)	18	-14	·	·	3	-16
CCN(CC)CCCNC(=O)c1cc(-c2ccccc2)c(N2CCCCC2)s1	10	4	99*	2	5	-3
CO[C@@H]1CN(C)C(=O)c2ccc(NC(=O)Cc3ccccc3)cc2OC[C@@H](C)N(CC2CC2)C[C@@H]1C	·	-4	·	2	-1	·

High-throughput results (PubChem BioAssay)
